Assay outcomes: PubChem, National Center for Advancing Translational Sciences (NCATS)
Only some compounds are listed: those with a hit (about 5.5% of all), similar ones and a draw of the others.
RORg inh: qHTS for inhibitors of ROR gamma transcriptional activity. Drosophila S2 Gal4-RORgamma UAS-luciferase reporter, 20 h. Nuclear receptor ROR-gamma (Mus musculus), P51450. AID 2551, 2010. actives 5.4% (n = 310,000). Potency, µM (highest dose often 53.6 µM), inactives show at the highest dose activity change, negative = inhibition, most hits filed as inhibitors; further: on the % scale 0 is the no-effect control and ±100 the full control effect; nearly all actives have a fitted effect of over 60% in size
Target sequence (P51450 whole entry, looked up, the tested form may be a part): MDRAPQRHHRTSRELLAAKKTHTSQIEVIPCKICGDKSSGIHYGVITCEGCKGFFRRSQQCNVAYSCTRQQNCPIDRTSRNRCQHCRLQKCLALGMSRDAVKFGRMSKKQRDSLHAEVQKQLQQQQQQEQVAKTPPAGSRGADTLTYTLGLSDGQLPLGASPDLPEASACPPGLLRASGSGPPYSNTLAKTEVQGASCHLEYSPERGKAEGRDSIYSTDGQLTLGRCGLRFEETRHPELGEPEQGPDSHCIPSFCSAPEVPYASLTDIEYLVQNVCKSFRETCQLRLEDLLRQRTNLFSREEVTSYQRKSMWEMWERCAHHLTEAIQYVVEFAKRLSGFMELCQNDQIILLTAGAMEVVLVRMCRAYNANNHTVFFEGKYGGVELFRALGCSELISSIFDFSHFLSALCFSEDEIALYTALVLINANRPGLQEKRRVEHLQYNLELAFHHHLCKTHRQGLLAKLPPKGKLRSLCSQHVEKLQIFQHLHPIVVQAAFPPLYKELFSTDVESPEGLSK
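In this cell-based reporter format, copper sulfate (700 uM final) drives Gal4–ROR gamma fusion expression from a metallothionein promoter in Drosophila Schneider cells; compounds preincubated 1 hr, reporter read after 20 hr at ambient temperature.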
uPA generation: qHTS for Inhibitors of Cell Surface uPA Generation. AID 540303, 2011. Potency, µM (doses to about 38.3 µM), without a hit: at the top dose activity change, negative = inhibition, actives largely listed as inhibitors. actives 0.31% (n = 330,000). cell surface uPA generation assay, qHTS; active means well fitted inhibition curve with a large enough effect; inconclusive means small, poorly fitted or top-dose-only effect; inactive means no such curve, though single readings can be large or run the other way; tested in mouse RAW 264.7 cells; further: on the % scale 0 is the no-effect control and ±100 the full control effect; nearly all actives have a fitted effect of over 55% in size
Mito fusion act: qHTS Assay for Small Molecule Inhibitors of Mitochondrial Division or Activators of Mitochondrial Fusion | Potency, µM (series often up to 46.1 µM), for the others: at the highest dose growth rescue (activation), hits mostly activators | S. cerevisiae fusion-defective mutant growth rescue, CellTiterGlo 48 h | actives 0.23% (n = 320,000) | AID 485298, 2010; further: % of control where 0% means no effect; nearly all actives have a fitted effect of over 45% in size
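S. cerevisiae fusion-defective temperature-sensitive mutants (e.g. fzo1-1, mgm1-5) grown 48 h at 37C in YPEG (ethanol/glycerol non-fermentable) medium with 23 nl compound per well; growth rescue read as CellTiterGlo luminescence.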
Chronic BCR inh: qHTS Assay to Find Inhibitors of Chronic Active B-Cell Receptor Signaling. ABC-DLBCL IkBa-CBG/CBR reporter, luminescence ratio, 4 h. Potency, µM (series often up to 46.1 µM), inactives show at the highest dose activity change, negative = inhibition, most hits filed as inhibitors. actives 0.05% (n = 340,000); active means well fitted inhibition curve with a large enough effect in the signal ratio, with a control signal flat, not every such curve was filed as active; inconclusive means small, poorly fitted or top-dose-only effect, or effect the other way, or a change in a side signal; the % refers to the signal ratio;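 further: plate controls were basal doxycycline-induced cells for no effect and cells given 10 µM MG132 for full effect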
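Concentration-response series (up to 46 uM) were applied to TMD8 dual-reporter cells for 4 h at 37C with doxycycline. Green/red ratio, after filter-overlap correction, defined %Activity; red signal alone was normalised to basal cells and zero luminescence.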
a7 integrin act: qHTS for Activators of Integrin-Mediated Alleviation for Muscular Dystrophy. alpha7betagal myoblasts, beta-gal FDG fluorescence, 48 h. actives 0.064% (n = 350,000). AID 624291, 2012. Potency, µM (highest dose often 38.3 µM), without a hit: at the top dose activation, usual class: activators;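 further: 100% = response of the positive control SU9516; nearly all actives have a fitted effect of over 60% in size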
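alpha7betagal+/- myoblasts (passage 13, 250/well) treated 48 h at 37C with compounds at 1:260 dilution of DMSO stock. Lysed, then beta-galactosidase activity read as FDG fluorescence (ex 480/em 540) after 30 min, with pre-read for autofluorescence.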
Gal4-VP16 FLuc: VP16 counterscreen qHTS for inhibitors of ROR gamma transcriptional activity; Drosophila S2 Gal4-VP16 UAS-luciferase, luminescence, 20 h; Potency, µM (top dose mostly 53.6 µM), for inactives: at the top dose activity, negative = inhibition, usual class: inhibitors; actives 3.5% (n = 310,000); AID 2546, 2010;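 further: Gal4-VP16 expression switched on by copper sulfate through the metallothionein promoter; on the % scale 0 is the no-effect control and ±100 the full control effect; nearly all actives have a fitted effect of over 50% in size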
An asterisk follows results filed as active; ? = inconclusive; · = no result given; ! = not active in a repeat; [ ] = remark or other dose. Unless noted, the call rests on the fitted dose curve; in most records, active means well fitted curve in the direction sought with a large enough effect; inconclusive means small, poorly fitted or top-dose-only effect, or another doubt; inactive means no such curve, though single readings can be large; an effect the other way counts as inactive or inconclusive. Potency means the concentration at half of the fitted maximal effect.

SMILES	RORg inh	uPA generation	Mito fusion act	Chronic BCR inh	a7 integrin act	Gal4-VP16 FLuc
CC(=O)N1CCOc2cc(S(=O)(=O)NCc3ccccc3Cl)c(Cl)cc21	·	·	1.8%	0.6%	·	·
O=C(CNc1ccccc1)N/N=C/c1ccc([N+](=O)[O-])o1	1.3%	-11.1%	-5.3%	?	-61.0%	?
COc1ccc(-c2nn(-c3ccccc3)cc2/C=N/O)cc1OC	1µM*	-3.4%	-50.5%	?	-9.8%	1.78µM*
O=C1NN(c2ccc(F)cc2)C(=O)/C1=C\C=C\c1ccco1	1.12µM*	3.9%	2.8%	3.2%	18.2%	?
C=CCOc1c(Br)cc(CNn2cn[nH]c2=S)cc1OC	10µM*	-3.4%	-1.0%	0.1%	-17.9%	-2.3%
CC1CCCCN1CCCOC(=O)c1ccccc1 (stereo unspecified)	28.0%	·	·	·	·	10.2%
CCN(CC)CCn1c2c(c(SCC(=O)Nc3ccc4c(c3)OCCO4)nc1=O)CCCC2	·	-0.4%	-0.8%	?	-13.1%	·
Cc1cc(Br)cc(C)c1NC(=S)NC(=O)CC(C)C	4.47µM*	2.8%	1.2%	?	-7.1%	7.94µM*
CN(C)S(=O)(=O)c1ccc(C(=O)Nc2nc(-c3cccs3)cs2)cc1	2.9%	-24.4%	-1.8%	?	0.0%	-19.2%
CCCC1=NN(C(=O)Cc2ccc([N+](=O)[O-])cc2)C(O)(C(F)(F)F)C1 (stereo unspecified)	20µM*	-1.0%	14.5%	2.7%	9.5%	?
CCC(C)Sc1ccc([C@H]2N[C@@](C)(C(=O)OC)[C@H]3C(=O)N(C)C(=O)[C@@H]23)cc1OC (stereo partly specified)	·	4.5%	-0.2%	-6.1%	15.0%	·
O=C(O)CCCCCCCCCC(=O)c1cccs1	10µM*	-6.7%	0.2%	?	13.6%	3.55µM*
COc1ccc(-c2nc(CN3CCN(Cc4cccc(Cl)c4)CC3)c(C)o2)cc1	11.2µM*	-25.3%	-14.7%	?	0.0%	?
Fc1cccc(C2NN=C(c3ccccc3)S2)c1 (stereo unspecified)	?	-9.5%	0.9%	-18.7%	-18.3%	?
COc1ccc(NC(=O)Cc2nnc(SCC(=O)NC3CCCC3)n2C)cc1	18.6%	7.9%	-2.1%	1.1%	9.2%	2.9%
CCOc1ccc(-c2nc(CSCC(=O)NCc3ccco3)c(C)o2)cc1	-38.3%	4.1%	14.8%	18.9%	-29.9%	25.1µM*
Fc1ccccc1Cn1cc(C(=S)N2CCOCC2)c2ccccc21	?	8.8%	-0.9%	?	8.5%	14.0%
COc1ccc(C2=Nn3c(nnc3-c3ccccc3OC)SC2)cc1OC1CCOC1 (stereo unspecified)	·	?	·	8.2µM*	·	·
O=C(CC1N=C2c3ccccc3N=C(SCc3ccccc3F)N2C1=O)NCc1ccc2c(c1)OCO2 (stereo unspecified)	·	·	·	-24.4%	·	·
O=C1CNC(=S)N1C1CCCCCC1	11.2µM*	-0.2%	-13.1%	12.7%	30.4%	-24.3%
COc1cccc(C(=O)Nc2cccc(NC(=O)c3ccccc3Cl)c2)c1	?	?	12.9%	?	11.8%	0.6%
Cc1nn(C2CCS(=O)(=O)C2)c(C)c1CN(C)C(=O)c1cccc(Cl)c1 (stereo unspecified)	·	15.2%	-1.6%	3.5%	-4.3%	·
Cc1cccc(C(=O)OCC(=O)Nc2c(C)n(C)n(-c3ccccc3)c2=O)c1	·	0.1%	-4.4%	2.7%	23.5%	·
N/C(Cc1ccccc1)=N\OC(=O)c1cccc2ccccc12	-6.9%	-6.8%	-56.6%	?	-15.5%	8.91µM*
S=C(NCc1cccnc1)Nc1ccc(Oc2ccc(Cl)cc2)cc1	-0.8%	-4.1%	-8.7%	6.6%	-1.2%	?
SMILES	RORg inh	uPA generation	Mito fusion act	Chronic BCR inh	a7 integrin act	Gal4-VP16 FLuc
O=C(Nc1ncnc2c1ncn2C1OC(COC(=O)c2ccccc2)C(F)C1O)c1ccccc1 (stereo unspecified)	10µM*	-5.1%	-0.7%	?	-20.0%	11.2µM*
CC1CCN(C(=S)c2cn(Cc3cccc(F)c3)c3ccccc23)CC1	10µM*	11.5%	9.4%	0.3%	-51.8%	?
CC[C@H](C)[C@H](NC(=O)[C@H](C)NC(=O)[C@H](Cc1cnc[nH]1)NC(=O)[C@@H]1CCCN1C(=O)CNC(=O)[C@H](CC(C)C)NC(=O)[C@H](CC(C)C)NC(=O)[C@H](Cc1ccc(O)cc1)NC(=O)CNC(=O)[C@H](C)NC(=O)[C@H](CO)NC(=O)[C@H](CC(N)=O)NC(=O)[C@H](CC(C)C)NC(=O)[C@@H](NC(=O)[C@H](Cc1c[nH]c2ccccc12)NC(=O)CN)[C@@H](C)O)C(=O)N[C@@H](CC(=O)O)C(=O)N[C@@H](CC(N)=O)C(=O)N[C@@H](Cc1cnc[nH]1)C(=O)N[C@@H](CCCNC(=N)N)C(=O)N[C@@H](CO)C(=O)N[C@@H](Cc1ccccc1)C(=O)N[C@@H](CO)C(=O)N[C@@H](CC(=O)O)C(=O)N[C@@H](CCCCN)C(=O)N[C@@H](Cc1cnc[nH]1)C(=O)NCC(=O)N[C@@H](CC(C)C)C(=O)N[C@H](C(N)=O)[C@@H](C)O	-21.1%	·	·	·	·	0.3%
CCCCN(CC)C(=O)c1c[nH]c2ccc(S(=O)(=O)N(C)c3ccc(Cl)cc3)cc2c1=O	·	·	·	16.2%	·	·
CCN1CCN(Cc2ccc(NC(=O)c3cc(NC(=O)c4cncc(-c5ccc(C#N)cc5)c4)cc(OC)c3)cc2C(F)(F)F)CC1	2.82µM*	-29.1%	-11.2%	?	-56.5%	3.55µM*
Nc1ccn([C@@H]2O[C@H](CO)[C@H](O)C2(F)F)c(=O)n1	-2.1%	·	·	·	·	-5.6%
COc1ccc(C2=C(C(C)=O)Sc3nnc(-c4ccc(Cl)cc4)n3N2C(C)=O)cc1OC	·	·	·	-2.9%	·	·
Fc1ccc(NC(=S)NCc2ccccc2)cc1	8.91µM*	2.4%	-13.2%	2.7%	-6.2%	10µM*
Cc1cccc(N2C(=O)c3cccc4c(N)ccc(c34)C2=O)c1	0.1%	1.9%	2.9%	-8.7%	30.9%	-18.7%
O=C(Cc1ccc([N+](=O)[O-])cc1)N1N=C(C2CC2)CC1(O)C(F)(F)F (stereo unspecified)	15.8µM*	0.0%	3.7%	?	-2.9%	?
C[C@@H]1COC(=O)O1	-11.8%	·	·	·	·	-2.3%
CCCc1cc(-c2n[nH]c(=S)n2C(C)c2ccccc2)cs1 (stereo unspecified)	7.08µM*	·	?	-1.4%	-6.3%	7.08µM*
CC(C)c1ccc(O)c(NC(=S)NC(=O)c2cccnc2)c1	0.708µM*	-9.8%	0.2%	?	-16.2%	1.41µM*
CC(C)CN1CC2(CCN(C(=O)c3cccc(F)c3)CC2)C1	-5.2%	·	·	·	·	10.0%
Cc1cccc(Oc2cc(NC(=O)Cn3cnc([N+](=O)[O-])n3)cc([N+](=O)[O-])c2)c1	?	-4.0%	-4.6%	?	-39.5%	?
CC(C)CN(CCNC(=O)CCN1N=C(c2ccccc2)CCC1=O)CC(C)C	·	·	·	-4.1%	·	·
Cc1cc(C)c2c(-c3ccc(-c4ccc(C(F)(F)F)cc4)cc3)cc(=O)oc2c1	30.8%	·	·	·	·	-6.3%
COCCCNC(=O)c1cccc(S(=O)(=O)N2CC3(C)CC2CC(C)(C)C3)c1 (stereo unspecified)	·	6.31µM*	-0.4%	-6.5%	23.1%	·
COc1ccc(OC)c(CNc2nc3ccccc3n2CCN2CCCCC2)c1	10.9%	·	-0.1%	?	19.7%	1.7%
